Test systems include NCI-H23 lung; NCI-H226 lung; NCI-H322M lung; HOP-62 NSCLC; NCI-H460 lung; NCI-H522 lung; A549/ATCC NSCLC; 786-0 renal; COLO 205 colon; DU-145 prostate; MALME-3M melanoma; MDA-MB-231 breast; SF-268 CNS; SF-295 CNS; SF-539 CNS; M14 melanoma; K-562 leukemia; RXF 393 renal; UACC-257 melanoma; HOP-92 NSCLC.
Common to all, as to assay: NCI-60 one-dose screen, 48 h (100 = growth as untreated, 0 = no growth, -100 = all killed)
Common to all, as to conditions: 10 µM unless noted

Compounds without any hit were thinned out: in the full panel of roughly 83,000, 20% have a hit.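 Note: values are percent growth. 100 is the growth of untreated cells, values between 100 and 0 indicate rising inhibition; between -100 and 0 indicates cell death.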 Values without a mark were called inactive. Active and inactive are the calls of the source. Rule for the calls: active = growth percent below 10; inactive = the rest.

Consider `Oc1ccc(/C=N/Nc2nnc(N/N=C/c3ccc(O)cc3O)c3ccccc23)c(O)c1`, for which the growth was -58.7% (active) in the test on NCI-H23 lung; -39.5% (active) with NCI-H226 lung; -0.934% (active) with NCI-H322M lung; -31.6% (active) in the test with HOP-62 NSCLC; -34.1% (active) with NCI-H460 lung; -45.4% (active) in the test on NCI-H522 lung. The growth in the test on A549/ATCC NSCLC is -58% (active); in the test on 786-0 renal, -3.79% (active); in the test on COLO 205 colon, -23.8% (active); in the test on DU-145 prostate, -24.3% (active); in the test with MALME-3M melanoma, -5.87% (active); with MDA-MB-231 breast, -13.6% (active). Besides, the growth with SF-268 CNS is -5.14% (active); in the test on SF-295 CNS it was -38.1% (active); in the test on SF-539 CNS, -42.1% (active); in the test with M14 melanoma, -52.7% (active).
Regarding `O=C1CC(c2ccc3c(c2)OCO3)c2ncn(-c3ccc(Cl)cc3)c2N1` (stereo not drawn), the growth was 41% in the test on NCI-H23 lung; 69.8% with NCI-H226 lung; 51.9% in the test on NCI-H322M lung; 60.3% in the test with HOP-62 NSCLC; 14.3% in the test with NCI-H460 lung; -19.2% (active) in the test on NCI-H522 lung. Further, the growth was 48.7% in the test with A549/ATCC NSCLC; 38.4% in the test on 786-0 renal; 99.5% in the test with COLO 205 colon; 18.3% with DU-145 prostate; 14.3% in the test with K-562 leukemia; 62.6% in the test with MALME-3M melanoma. Further, the growth in the test on MDA-MB-231 breast was 44.3%; with SF-268 CNS it was 44.4%; with SF-295 CNS, 70.8%; with SF-539 CNS it was 1.25% (active); in the test on M14 melanoma it was -2.01% (active).
Consider `Oc1ccc(C(c2ccc(O)cc2)C(Cl)(Cl)Cl)cc1`, for which the growth is 99.8% in the test with NCI-H23 lung; 104% in the test with NCI-H226 lung; 98.2% in the test with NCI-H322M lung; 107% with HOP-62 NSCLC; 98.2% with NCI-H460 lung; 83.2% in the test on NCI-H522 lung. The growth with A549/ATCC NSCLC is 89.2%; with 786-0 renal it was 102%; with COLO 205 colon, 104%; in the test on DU-145 prostate it was 109%; in the test with K-562 leukemia, 79.7%; in the test on MALME-3M melanoma, 134%. Further, the growth is 98.2% with MDA-MB-231 breast; 101% in the test on RXF 393 renal; 96.9% in the test on SF-268 CNS; 96.1% in the test with SF-295 CNS; 99.9% in the test with SF-539 CNS; 119% in the test with UACC-257 melanoma. Besides, the growth with M14 melanoma was 105%.
As for `Cc1ccc(NC(=O)NC(=O)CSc2nc3ccccc3nc2C)cc1`, the growth with NCI-H23 lung was 42.6%; in the test on NCI-H226 lung it was 59.4%; in the test on NCI-H322M lung it was 95.1%; in the test on HOP-62 NSCLC, 45%; with NCI-H460 lung, 64.9%; in the test with NCI-H522 lung it was 40.8%. For the same molecule, the growth with A549/ATCC NSCLC was 70.2%; in the test with 786-0 renal it was -16.3% (active); in the test with COLO 205 colon, 81.1%; in the test with DU-145 prostate, 85%; with K-562 leukemia, 44.8%; with MALME-3M melanoma it was 71.1%. The growth with MDA-MB-231 breast was 73.1%; in the test with RXF 393 renal it was 90.4%; with SF-268 CNS, 86.5%; in the test on SF-295 CNS it was 43.7%; with SF-539 CNS, 65.5%; in the test on M14 melanoma, 74.9%.
`COc1ccc(C2OC(c3cc(-c4cc5ccccc5o4)nn3-c3ccccc3)=NN2C(C)=O)cc1` (stereo not drawn): the growth was 92.5% with NCI-H23 lung; 91% in the test with NCI-H226 lung; 97.9% with NCI-H322M lung; 91.4% in the test with HOP-62 NSCLC; 104% in the test with NCI-H460 lung; 83.4% in the test with NCI-H522 lung. In addition, the growth with A549/ATCC NSCLC was 102%; in the test on 786-0 renal, 92.9%; in the test on COLO 205 colon it was 103%; in the test with DU-145 prostate it was 101%; in the test on K-562 leukemia, 93.1%; with MALME-3M melanoma it was 107%. Moreover, the growth in the test on MDA-MB-231 breast was 95.9%; with SF-268 CNS, 97.7%; with SF-295 CNS, 100%; in the test with SF-539 CNS, 98.6%; with M14 melanoma, 99%.
In the case of `CC(C)n1c(NCCc2ccc(O)c(O)c2)nc2c1c(=O)n(C)c(=O)n2C`, the growth with NCI-H23 lung was 87.2%; in the test on NCI-H226 lung it was 90.1%; in the test on NCI-H322M lung, 95.1%; in the test on HOP-62 NSCLC, 103%; in the test on NCI-H460 lung, 100%; in the test on NCI-H522 lung it was 85.2%. Moreover, the growth is 92.8% in the test with A549/ATCC NSCLC; 90.4% in the test with 786-0 renal; 103% in the test on COLO 205 colon; 102% in the test on DU-145 prostate; 97.1% in the test on K-562 leukemia; 97.9% in the test with MALME-3M melanoma. Also, the growth in the test with MDA-MB-231 breast is 92.2%; with SF-268 CNS, 94.2%; in the test on SF-295 CNS, 106%; in the test on SF-539 CNS it was 104%; in the test on M14 melanoma it was 98.8%.
Take `CCN(CC)c1cc2oc3cc(N)cc(=N)c-3nc2cc1C`: the growth is 13.9% with NCI-H23 lung; 84.9% with NCI-H226 lung; 91.7% with NCI-H322M lung; 65.3% in the test on HOP-62 NSCLC; 74.6% with NCI-H460 lung; 43.4% in the test on NCI-H522 lung. In addition, the growth is 26.1% in the test on A549/ATCC NSCLC; 62.6% in the test on 786-0 renal; 20.8% with COLO 205 colon; 85.7% in the test on DU-145 prostate; 24.9% in the test with K-562 leukemia; 1.85% (active) in the test on MALME-3M melanoma. The growth with MDA-MB-231 breast is 26.7%; in the test with RXF 393 renal, 86.2%; in the test with SF-268 CNS, 64.5%; in the test with SF-295 CNS, 48.1%; in the test on SF-539 CNS, 1.94% (active); with UACC-257 melanoma it was 32.9%. The growth in the test on M14 melanoma is 25.5%.
As for `CC1CCC(n2cnc3c(Cl)ncnc32)O1` (stereo not drawn), the growth in the test on NCI-H23 lung is 89.5%; with NCI-H226 lung, 95.9%; with NCI-H322M lung it was 86.3%; in the test on HOP-62 NSCLC it was 91.2%; with NCI-H460 lung, 101%; in the test on HOP-92 NSCLC, 75.5%. In addition, the growth in the test on NCI-H522 lung was 82.9%; in the test on 786-0 renal it was 98.1%; in the test on COLO 205 colon, 104%; in the test with DU-145 prostate it was 112%; in the test on MALME-3M melanoma it was 88.5%; in the test with MDA-MB-231 breast it was 105%. Besides, the growth was 105% in the test on SF-268 CNS, 95.5% with SF-295 CNS, 97.5% in the test on SF-539 CNS and 93.8% in the test on M14 melanoma.
For the molecule `COC(=O)CNC(=O)[C@@H](OC)[C@@H]1Cc2cc3cc(OC4CC(OC5CC(O)C(O)C(C)O5)C(O)C(C)O4)c(C)c(O)c3c(O)c2C(=O)[C@H]1OC1CC(OC2CC(OC3CC(C)(O)C(O)C(C)O3)C(O)C(C)O2)C(O)C(C)O1` (stereo partly drawn), the growth was -16.8% (active) in the test on NCI-H23 lung; -10% (active) in the test with NCI-H226 lung; 15.7% with NCI-H322M lung; 21.6% with HOP-62 NSCLC; 9.15% (active) in the test with NCI-H460 lung; -19% (active) in the test with NCI-H522 lung. Also, the growth in the test with A549/ATCC NSCLC is 7.82% (active); in the test on 786-0 renal, -2.99% (active); in the test on COLO 205 colon, -17.6% (active); in the test with DU-145 prostate, 17.2%; in the test with K-562 leukemia it was 10.2%; in the test with MALME-3M melanoma, -35.3% (active). For the same molecule, the growth in the test on MDA-MB-231 breast was 21.5%; in the test with RXF 393 renal, -75.4% (active); in the test on SF-268 CNS, 21.1%; in the test on SF-295 CNS, 6.85% (active); in the test on SF-539 CNS, -28.7% (active); in the test on UACC-257 melanoma, 6.03% (active). Also, the growth with M14 melanoma was -32.1% (active).

These data come from PubChem BioAssay (NCI).
